This is a sample that favours compounds with a hit; in the whole collection about 3% have one here.
PAFAH1B3 FP inh: PAFAH1B3 enzyme inhibitors, primary screen, biochemical, fluorescence polarization, human | inhibition, % at 3.39 µM | AID 492972, 2010 | actives 0.28% (n = 340,000) | Platelet-activating factor acetylhydrolase IB subunit alpha1 (Homo sapiens), Q15102 | recombinant PAFAH1B3, FP-rhodamine probe;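 active means inhibition above the screen-wide average of all tested compounds plus 3 SD, cut at about 25% in these data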
PAFAH1B2 FP inh: PAFAH1B2 enzyme inhibitors, primary screen, biochemical, fluorescence polarization, human | inhibition, % at 3.39 µM | recombinant PAFAH1B2, FP-rhodamine activity probe | Platelet-activating factor acetylhydrolase IB subunit alpha2 (Homo sapiens), P68402 | actives 1.2% (n = 340,000);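 active means inhibition above the mean of all tested compounds plus 3 SD, cut at about 24% in these data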
PAFAH2 FP inh: PAFAH2 enzyme inhibitors, primary screen, biochemical, fluorescence polarization, human; actives 0.99% (n = 340,000); AID 492956, 2010; inhibition, % at 3.39 µM; recombinant PAFAH2, FP-rhodamine activity probe;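 active means inhibition above the mean over all tested compounds plus 3 SD, cut at about 30% in these data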;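 further: inhibitors block probe labeling of enzyme so polarization drops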
pPAFAH FP inh: pPAFAH enzyme inhibitors, primary screen, biochemical, fluorescence polarization, human | Platelet-activating factor acetylhydrolase (Homo sapiens), Q13093 | AID 463082, 2010 | inhibition, % at 3.39 µM | actives 1.5% (n = 330,000) | recombinant pPAFAH, FP-rhodamine probe fluorescence polarization;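 active means inhibition above the mean inhibition across the screen plus 3 SD, cut at about 25% in these data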;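 further: inhibitors block binding of the rhodamine activity-based probe so polarization drops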
PP5 inh: PP5 phosphatase inhibitors, primary screen, biochemical, fluorescence | inhibition, % at 6.7 µM | actives 0.18% (n = 320,000) | AID 1987, 2009 | Serine/threonine-protein phosphatase 5 (Homo sapiens), P53041 | purified PP5c, OMFP substrate fluorescence;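 active means inhibition above the campaign's mean inhibition across all tested compounds plus 3 SD, cut at about 9.5% in these data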
Target sequence (P53041 whole entry, looked up): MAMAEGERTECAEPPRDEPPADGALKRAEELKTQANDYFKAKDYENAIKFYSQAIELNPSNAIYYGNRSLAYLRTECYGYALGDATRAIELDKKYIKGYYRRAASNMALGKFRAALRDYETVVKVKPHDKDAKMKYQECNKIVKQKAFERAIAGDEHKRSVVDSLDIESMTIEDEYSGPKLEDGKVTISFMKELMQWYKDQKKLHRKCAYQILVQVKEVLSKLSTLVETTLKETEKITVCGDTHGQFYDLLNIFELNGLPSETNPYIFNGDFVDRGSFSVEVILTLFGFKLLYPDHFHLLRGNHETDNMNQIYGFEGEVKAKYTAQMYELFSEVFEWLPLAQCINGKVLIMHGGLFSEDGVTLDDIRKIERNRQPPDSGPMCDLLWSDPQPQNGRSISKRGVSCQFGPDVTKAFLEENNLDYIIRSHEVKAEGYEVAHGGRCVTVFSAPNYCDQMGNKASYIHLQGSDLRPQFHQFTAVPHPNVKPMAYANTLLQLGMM
Fh CTSL1 inh: Fasciola hepatica cathepsin L1 inhibitors, primary screen, counter-screen for PFM18AAP inhibitor project, biochemical, QFRET, fluorogenic peptide substrate; recombinant F. hepatica cathepsin L1, Z-Leu-Arg-MCA fluorescence; inhibition, % at 5.96 µM; actives 0.49% (n = 300,000);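 active means inhibition above the mean of all tested compounds plus 3 SD, set per screening campaign, cut at about 17% in these data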
A number is an active result; n = inactive; x = not tested or not shown.

SMILES	PAFAH1B3 FP inh	PAFAH1B2 FP inh	PAFAH2 FP inh	pPAFAH FP inh	PP5 inh	Fh CTSL1 inh
CCOC(=O)[C@H]1[C@H]2COc3cc(OC)ccc3[C@@H]2N2C(=O)c3cc(OC)c(OC)cc3NC(=O)[C@@]12C	n	n	n	n	n	n
COc1ccc(C(=O)N/N=C/c2sc3ccccc3c2O)cc1	n	n	n	n	n	n
O=C(Nc1cccnc1)C1(c2ccccc2)CCCC1	n	n	n	n	n	n
CC12CCC(C1)C(C)(C)C2NS(=O)(=O)c1ccc(F)cc1 (configuration not stated)	n	26	n	n	n	x
NCCCCCc1nnc(SCC(=O)Nc2cccc(Cl)c2)o1	n	n	n	n	n	17
Cc1cccc(N2CC(C(=O)Nc3nccs3)CC2=O)c1C (configuration not stated)	n	n	n	n	n	n
C#CCOCCOCCOCCNc1nc(N2CCN(C(=O)[C@H](CCC(=O)O)n3cc([C@@H](N)CCCCN)nn3)CC2)nc(N2CCN(C(=O)[C@H](CCCCN)n3cc([C@@H](N)CC(N)=O)nn3)CC2)n1	n	n	n	n	x	x
COc1ccccc1-n1c(=O)[nH]c2c(C(N)=O)nc(CC(C)C)nc21	n	n	n	n	n	21
CCN(CC)C(=O)[C@H]1C[C@H](CC(=O)NCCN2CCOCC2)C(=O)N2CCc3c([nH]c4cc(-c5ccco5)ccc34)[C@]12C	n	n	n	n	x	x
CSc1ccccc1NC(=O)C1=CC(c2cccs2)=NS(=O)(=O)N1C	n	n	n	n	n	n
CC(=O)OC1c2ccccc2C(=O)N1Cc1ccccc1 (configuration not stated)	n	n	n	n	n	20
Cc1cccc(OCC(=O)Oc2ccc(Cl)cc2)c1	n	n	n	n	n	n
O=C1N(Cc2ccccc2)CC2(Br)COCOC12O (configuration not stated)	n	n	n	x	x	x
O=C(Nc1ccccn1)C1(c2ccccc2)CCCC1	n	26	n	n	n	n
Cc1ccc(NC(=O)Cn2cnc3c(NCc4ccccc4)ncnc32)cc1C	n	n	n	n	x	x
Cc1ccc(S(=O)(=O)N2CCN(S(=O)(=O)N3CCC(C)CC3)CC2)c(C)c1	n	n	n	n	n	n
CCCCCn1c(=O)[nH]c2cc(C(=O)NCCCN(CC)CC)ccc2c1=O	n	n	n	n	n	n
CCN(CC)C(=O)c1c[nH]c2ccc(S(=O)(=O)Nc3cc(C)cc(C)c3)cc2c1=O	n	n	n	29	n	n
Cc1cccc(N=C2NC(=O)/C(=C/c3cccnc3)S2)c1C	n	n	n	n	n	n
CC(C)(C)OC(=O)N1C[C@H](O)C[C@H]1C(=O)OCC(=O)c1ccc([N+](=O)[O-])cc1	n	n	n	n	n	n
CN(C(=O)c1cccc(NC(=O)Cc2ccc(NC(=O)C3CCCN(C(=O)C4CCC4)C3)cc2)c1)C1CCCCC1 (configuration not stated)	n	n	n	x	x	x
COC(=O)CSc1nnc(SCc2ccc(Cl)cc2)s1	n	30.8	n	n	n	n
Clc1ccccc1Cn1c(/C=C/c2ccco2)nc2ccccc21	n	n	n	31	n	n
O=[N+]([O-])c1ccc(N/N=C/c2ccccc2)c(F)c1	n	n	n	n	n	n
Cc1cc(C)nc(Nc2ccc(N3CCCC3)cc2)n1	n	n	n	n	n	17
SMILES	PAFAH1B3 FP inh	PAFAH1B2 FP inh	PAFAH2 FP inh	pPAFAH FP inh	PP5 inh	Fh CTSL1 inh
Cc1cccc(C)c1NC(=O)CN(C)C(=O)c1cccc(NS(=O)(=O)c2ccccc2)c1	n	n	n	29.9	n	n
COc1ccc(CNC(=O)CCn2c(=O)[nH]c3ccccc3c2=O)cc1	n	n	n	n	n	n
Cc1ccc(NC(=O)C2(c3ccccc3)CCCC2)nc1	n	n	n	n	n	n
CN1C(=O)/C(=C/c2ccc(-c3ccccc3[N+](=O)[O-])o2)SC1=Nc1ccc(Cl)c(C(=O)O)c1	n	n	31.2	29.4	n	n
Cc1c(C(=O)Nc2ccc(S(N)(=O)=O)cc2)oc2ccc(Cl)cc12	n	n	n	n	n	n
COC(=O)CN(C#N)c1nc(N(C)C)nc(N(C)C)n1	n	n	n	n	n	21
CCN(CC)S(=O)(=O)c1ccc(NC(=O)Nc2cccc(C(F)(F)F)c2)cc1	n	n	n	n	n	n
Cc1cc(-c2ccc(N=Nc3c(S(=O)(=O)O)cc4cc(S(=O)(=O)O)cc(N)c4c3O)c(C)c2)ccc1N=Nc1c(S(=O)(=O)O)cc2cc(S(=O)(=O)O)cc(N)c2c1O	x	x	x	53	18	27
Cc1ccc(C(=O)Sc2cccccc2=O)cc1	n	n	n	n	n	n
O=C(NNS(=O)(=O)c1ccc(Cl)cc1)c1cc(-c2ccccc2)nc2ccccc12	n	60	n	n	n	n
COc1ccc2c(c1)[nH]c1c(N3CCN(Cc4ccc5c(c4)OCO5)CC3)ncnc12	n	n	n	31	n	n
C=C(C)Cn1c(CN(C)Cc2ccccc2)nc2c1c(=O)n(C)c(=O)n2C	n	n	n	n	n	n
COc1ccc(NC(=O)CSc2nccn2Cc2ccco2)cc1	n	n	n	n	n	n
Cc1[nH]c2ccccc2c1/C=N/NC(=O)c1cc(-c2cccs2)[nH]n1	n	n	n	27	n	n
N#CCSc1n[nH]c2nc3c(c(=O)n12)C1(CCCCC1)Cc1ccccc1-3	n	91	38	n	n	n
COc1cccc(NC(=O)COC(=O)CC2CC3CCC2C3)c1 (configuration not stated)	n	n	78	34	x	x
CCOC(=O)C1CCN(C(=O)CCN2C(=O)C3C4C=CC(C4)C3C2=O)CC1 (configuration not stated)	n	n	n	29	n	n
O=C(NCC1CCCO1)c1nc2c(nnn2Cc2ccccc2Cl)c(=O)[nH]1 (configuration not stated)	n	n	n	n	n	n
COc1ccc(S(=O)(=O)/N=C2/NC(=O)/C(=C/c3ccco3)S2)cc1	n	n	n	32	n	n
CCOc1ccc(/C=C/c2nc(C#N)c(NCCCOC)o2)cc1	n	n	n	28	n	n
OCCC1CN(Cc2c(F)cccc2Cl)CCN1C1CCCCC1 (configuration not stated)	n	n	n	32	n	n
Cc1ccc([C@H]2C(C(=O)O)=C[C@@H](C(C)(C)C)N2S(=O)(=O)c2ccc(C)cc2)cc1	n	24	n	n	x	x
COc1ccccc1NS(=O)(=O)c1cccc(NC(=O)c2cncc(Br)c2)c1	n	n	n	n	x	x
NC(=S)N1CCCc2ccccc21	n	n	n	n	n	n
